# Entries with a potency or affinity are not part of this list. The source made the active and inactive calls.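 How the source made its calls: active means signal drop with fitted half-maximal dose at most twice the top valid dose, active in every repeat; inconclusive means repeats disagree, or flat partial inhibition, or poor fit; inactive means inactive in every repeat, including opposite effects.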
# Target: Caspase-3 (Homo sapiens) (UniProt P42574)
# Experiment: caspase-3 enzyme inhibitors, selectivity check, dose response, selectivity assay for caspase-6 allosteric inhibitor project, biochemical, fluorescence, cherry-picked samples (AID 743291)
# Chain of Caspase-3 (Homo sapiens) (P42574 whole entry, looked up): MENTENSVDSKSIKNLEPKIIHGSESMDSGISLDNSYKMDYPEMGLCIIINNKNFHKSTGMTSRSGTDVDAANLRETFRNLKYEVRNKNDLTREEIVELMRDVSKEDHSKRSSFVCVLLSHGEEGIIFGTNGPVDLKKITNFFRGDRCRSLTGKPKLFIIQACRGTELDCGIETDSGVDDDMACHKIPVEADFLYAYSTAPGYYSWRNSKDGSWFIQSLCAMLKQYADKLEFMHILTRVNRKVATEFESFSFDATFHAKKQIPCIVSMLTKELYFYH
smiles,measurement,value
CN1CCc2cc3c(c4c2C1Cc1ccccc1-4)OCO3 (stereo unspecified),outcome,inactive

# Source: PubChem BioAssay AID743291 (Broad Institute, 2014)
